Drawing on PubChem BioAssay (EPA / NIEHS), this text covers outcome and AC50 for 14 compounds.

SMILES strings stand for the structures. Inconclusive results are not listed. Some structures have more than one record in an assay (separate samples or runs), and their calls can disagree. The source made the active and inactive calls. The calls were made as follows: active = hit-call score of the fitted dose curve at least 0.9, where 1 is the maximum; inconclusive = response in the unintended direction; inactive = score below 0.9.

Test [1] can be described thus: TOX21_p53_BLA_p2_viability: Viability Assessment in the Tox21 HCT-116 p53 Agonism Beta-lactamase Assay, Phase 2 (AID 2283591).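 Also: actives lower the ATP signal meaning cytotoxicity.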 The method in brief: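 HCT-116 p53-bla cells (4000/well) rested 5 h at 37C, then received compounds in DMSO (217-fold dilution) for 16 h at 37C, 5% CO2. After the CCF4 read, CellTiter-Glo was added; ATP luminescence was read after 30 min at room temperature.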

A short description of test [2]: TOX21_p53_BLA_p3_viability: Viability Assessment in the Tox21 HCT-116 p53 Agonism Beta-lactamase Assay, Phase 3 (AID 2283593).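 Also: cells exposed to compound for 16 h before reading.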 Put shortly: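 HCT-116 cells (4000/well) rested 5 h at 37C, then got DMSO compounds by pin tool (217-fold dilution) for 16 h at 37C, 5% CO2. After the bla read, CellTiter-Glo was added and luminescence read at 30 min, room temperature.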
The target in test [3] is Cellular tumor antigen p53 (Homo sapiens) (UniProt P04637). Description: TOX21_p53_BLA_p5_ratio: Tox21 HCT-116 p53 Agonism Beta-lactamase Assay, Ratio, Phase 5 (AID 2283599). The method in brief:
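HCT-116 cells carrying a p53-inducible beta-lactamase reporter were seeded at 4000 cells/well and dosed after 5 h with compound in DMSO (217-fold dilution). After 16 h at 37C, CCF4-AM substrate was added for 2 h, and the 460/530 nm emission ratio was scored as gain-of-signal versus DMSO.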

Test [4] can be described thus: TOX21_p53_BLA_p5_viability: Viability Assessment in the Tox21 HCT-116 p53 Agonism Beta-lactamase Assay, Phase 5 (AID 2283600). Put shortly: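 Decreased CellTiter-Glo luminescence denotes lost viability. Exposure: 16 h at 37C, 5% CO2, with compounds from DMSO stocks diluted 217-fold in wells of 4000 cells.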
Test [5] has as its target PGR (gene 5241) (UniProt P06401). As to the kind of experiment: TOX21_PR_BLA_Followup_Antagonist_ratio: Tox21 HEK293 Progesterone Receptor (PR) Antagonism Beta-lactamase Follow-Up Assay, Ratio (AID 2283934). The method in brief:
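Read-out: blue/green beta-lactamase FRET ratio (cleaved ch2 over uncleaved ch1), fitted relative to DMSO baseline. Cells: PR-UAS-bla HEK293T, GAL4-UAS reporter, stimulated with 1 nM R5020 final; 16 hr compound exposure, 37C.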

Test [6] in a line: TOX21_PR_BLA_Followup_Agonist_viability: Viability Assessment in the Tox21 HEK293 Progesterone Receptor (PR) Agonism Beta-lactamase Follow-Up Assay (AID 2283935).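 Also: signal loss means lower viability so actives are cytotoxic.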 The method in brief:
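Luminescent ATP quantitation (CellTiter-Glo, 30 min, room temperature) in the same wells as the beta-lactamase read, on PR-UAS-bla HEK293T cells exposed to compound for 16 hr at 37C in 2% charcoal-stripped serum.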

Test [7] can be described thus: TOX21_PR_BLA_Followup_Antagonist_viability: Viability Assessment in the Tox21 HEK293 Progesterone Receptor (PR) Antagonism Beta-lactamase Follow-Up Assay (AID 2283936).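 Also: cells exposed to compound with R5020 agonist for 16 h; hits lower the luminescence signal meaning cytotoxicity.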 The method in brief: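 PR-UAS-bla HEK293T cells in medium with 2% charcoal-stripped FBS were treated with compounds plus R5020 for 16 hr at 37C. After the beta-lactamase read, CellTiter-Glo was added to the same wells and luminescence read after 30 min at room temperature.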

The nature of test [8]: TOX21_PR_LUC_Followup_Agonist_viability: Viability Assessment in the Tox21 HEK293 Progesterone Receptor (PR) Agonism Luciferase Follow-Up Assay (AID 2283941).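 Also: loss of signal means cytotoxicity so actives lower viability.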 The method in brief:
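Cytotoxicity counter-screen: ATP content by CellTiter-Glo luminescence, loss of signal = reduced viability. HEK293-PR-A-luc, 3,000 cells/well, compound exposure 16 h, 37C.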

Test [9] can be described thus: TOX21_p53_BLA_p4_viability: Viability Assessment in the Tox21 HCT-116 p53 Agonism Beta-lactamase Assay, Phase 4 (AID 2283597).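 Also: hits lower the luminescence signal meaning cytotoxicity.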 The method in brief: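 4000 HCT116 cells per well; 5 h attachment; compounds from DMSO, 217-fold dilution; 16 h at 37C. Then CCF4-AM, 2 h RT, followed by CellTiter-Glo, 30 min RT, luminescence. Decrease = cytotoxicity.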
Test [10] addresses Cellular tumor antigen p53 (Homo sapiens) (UniProt P04637). As to the kind of experiment: TOX21_p53_BLA_p4_ratio: Tox21 HCT-116 p53 Agonism Beta-lactamase Assay, Ratio, Phase 4 (AID 2283601). Put shortly: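 HCT116 cells carrying an inducible beta-lactamase reporter were plated at 4000 cells/well, rested 5 h, then exposed to compounds in DMSO (217-fold dilution) for 16 h at 37C. CCF4-AM substrate was loaded 2 h at room temperature; 460/530 nm emission ratio scored gain-of-signal versus DMSO.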

Test [11] shares this target. Description: TOX21_p53_BLA_p3_ratio: Tox21 HCT-116 p53 Agonism Beta-lactamase Assay, Ratio, Phase 3 (AID 2283596). The method in brief:
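Cells were seeded at 4000/well, rested 5 h at 37C, then dosed with DMSO compound solutions (217-fold dilution) for 16 h. CCF4-AM substrate was loaded for 2 h at room temperature, and the 460/530 nm emission ratio was fitted for gain of signal versus DMSO.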

The target in test [12] is Thyroid hormone receptor alpha (Rattus norvegicus) + Thyroid hormone receptor beta (Rattus norvegicus) (UniProt P18113+P63059). Description: TOX21_TR_LUC_GH3_Antagonist_Followup: Tox21 GH3 Thyroid Hormone Receptor Antagonism Luciferase Follow-Up Assay (AID 2283942). Put shortly: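 In a GH3 luciferase reporter line, test chemicals spanning 92 uM to 5nM final are co-incubated 24 h with 1.0 nM T3. Activity is expressed as relative luminescence units and analysed relative to DMSO.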

In test [13] the target is THRA (gene 7067) (UniProt P10827). As to the kind of experiment: TOX21_TRA_COA_Antagonist_Followup_ratio: Tox21 Thyroid Hormone Receptor alpha Antagonism through Coactivator Recruitment Follow-Up Assay, Ratio (AID 2283953). Put shortly:
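We measured antagonism of T3-type coactivator recruitment using a TR-FRET ratio (emission 520 and 495 nm) between a Tb-labelled anti-GST antibody on TRα LBD (2.5 nM) and SRC-2 peptide (200 nM). Activity was scaled between DMSO and T3 wells.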

In test [14] the target is THRB (gene 7068) (UniProt P10828). As to the kind of experiment: TOX21_TRB_BLA_Antagonist_Followup_ratio: Tox21 Thyroid Hormone Receptor beta Antagonism Beta-lactamase (BLA) Follow-Up Assay, Ratio (AID 2283958). Put shortly:
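Read-out: blue/green (460:530 nm) ratio of cleaved to uncleaved CCF4-AM after 2 h at room temperature, fitted against DMSO baseline. HEK293T UAS-bla cells carrying GAL4-human TRβ LBD were exposed 18 h, 37C/5% CO2.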

The nature of test [15]: TOX21_TRB_BLA_Antagonist_Followup_viability: Viability Assessment in the Tox21 Thyroid Hormone Receptor beta Antagonism Beta-lactamase (BLA) Follow-Up Assay (AID 2283961). Put shortly:
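HEK293T cells with GAL4-human TRβ LBD and UAS-bla reporter, 3,000 cells/well in 2% charcoal-stripped FBS medium; 11-point concentrations in triplicate, 18 h at 37C. Viability from ATP by CellTiter-Glo luminescence, 30 min RT, same plates.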

Test [16] has as its target Retinoic acid receptor RXR-alpha (Homo sapiens) (UniProt P19793). Description: TOX21_TR_RXR_BLA_Antagonist_Followup_ratio: Tox21 Thyroid Hormone Receptor beta Retinoid X Receptor alpha (RXRa) Antagonism Beta-lactamase (BLA) Follow-Up Assay, Ratio (AID 2283972). Put shortly: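 RXRa-UAS-bla HEK293T cells, 2,500/well in phenol red-free DMEM with 2% charcoal-stripped FBS, 5 h attachment, then compounds (11 concentrations, triplicate) for 16 h at 37C; FRET-B/GCCF4-AM substrate 2 h RT; 460:530 nm ratio, loss of signal vs DMSO.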

The nature of test [17]: TOX21_TR_RXR_BLA_Antagonist_Followup_viability: Viability Assessment in the Tox21 Thyroid Hormone Receptor beta Retinoid X Receptor alpha (RXRa) Antagonism Beta-lactamase (BLA) Follow-Up Assay (AID 2283979). Put shortly: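 RXRa-UAS-bla HEK293T cells seeded 2,500/well in phenol red-free DMEM with 2% charcoal-stripped FBS, attached 5 h, then exposed to compounds at 11 concentrations in triplicate for 16 h at 37C/5% CO2. Viability read by CellTiter-Glo ATP luminescence; bidirectional fit versus DMSO.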

Chain of Cellular tumor antigen p53 (Homo sapiens) (P04637 whole entry, looked up): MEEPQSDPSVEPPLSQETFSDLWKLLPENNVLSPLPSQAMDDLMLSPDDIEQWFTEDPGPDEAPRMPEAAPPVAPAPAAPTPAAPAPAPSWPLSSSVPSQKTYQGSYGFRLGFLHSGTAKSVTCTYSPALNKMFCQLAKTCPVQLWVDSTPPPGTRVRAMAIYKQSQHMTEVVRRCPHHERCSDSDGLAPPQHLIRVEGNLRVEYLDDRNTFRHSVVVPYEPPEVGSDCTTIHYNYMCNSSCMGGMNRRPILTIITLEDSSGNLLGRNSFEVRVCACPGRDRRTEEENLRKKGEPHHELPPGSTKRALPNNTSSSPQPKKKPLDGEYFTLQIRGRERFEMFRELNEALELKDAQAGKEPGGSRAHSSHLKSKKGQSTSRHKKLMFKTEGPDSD
Chain of PGR (gene 5241) (P06401 whole entry, looked up, the tested form may be a part): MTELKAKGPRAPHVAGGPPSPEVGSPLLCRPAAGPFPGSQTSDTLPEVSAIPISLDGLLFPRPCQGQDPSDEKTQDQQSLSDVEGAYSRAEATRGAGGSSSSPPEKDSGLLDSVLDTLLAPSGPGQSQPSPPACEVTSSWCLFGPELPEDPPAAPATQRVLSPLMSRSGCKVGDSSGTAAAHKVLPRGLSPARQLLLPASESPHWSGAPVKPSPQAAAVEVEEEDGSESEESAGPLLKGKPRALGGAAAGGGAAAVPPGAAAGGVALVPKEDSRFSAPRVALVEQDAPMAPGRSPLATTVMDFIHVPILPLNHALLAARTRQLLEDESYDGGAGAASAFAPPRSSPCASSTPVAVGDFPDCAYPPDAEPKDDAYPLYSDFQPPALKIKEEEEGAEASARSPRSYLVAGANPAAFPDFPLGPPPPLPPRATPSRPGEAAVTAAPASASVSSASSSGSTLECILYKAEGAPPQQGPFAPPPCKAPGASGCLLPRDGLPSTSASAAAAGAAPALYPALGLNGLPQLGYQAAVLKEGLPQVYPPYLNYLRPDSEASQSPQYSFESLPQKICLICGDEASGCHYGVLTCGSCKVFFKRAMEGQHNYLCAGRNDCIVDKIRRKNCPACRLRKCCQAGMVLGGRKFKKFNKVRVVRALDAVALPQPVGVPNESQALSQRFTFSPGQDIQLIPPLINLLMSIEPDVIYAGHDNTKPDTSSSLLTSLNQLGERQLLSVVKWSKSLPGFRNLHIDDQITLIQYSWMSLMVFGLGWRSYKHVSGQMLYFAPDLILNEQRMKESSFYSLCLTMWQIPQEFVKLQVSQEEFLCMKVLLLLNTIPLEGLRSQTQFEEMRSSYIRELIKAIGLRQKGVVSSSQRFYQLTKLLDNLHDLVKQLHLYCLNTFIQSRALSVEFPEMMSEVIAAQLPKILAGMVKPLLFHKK
Chain of THRB (gene 7068) (P10828 whole entry, looked up, the tested form may be a part): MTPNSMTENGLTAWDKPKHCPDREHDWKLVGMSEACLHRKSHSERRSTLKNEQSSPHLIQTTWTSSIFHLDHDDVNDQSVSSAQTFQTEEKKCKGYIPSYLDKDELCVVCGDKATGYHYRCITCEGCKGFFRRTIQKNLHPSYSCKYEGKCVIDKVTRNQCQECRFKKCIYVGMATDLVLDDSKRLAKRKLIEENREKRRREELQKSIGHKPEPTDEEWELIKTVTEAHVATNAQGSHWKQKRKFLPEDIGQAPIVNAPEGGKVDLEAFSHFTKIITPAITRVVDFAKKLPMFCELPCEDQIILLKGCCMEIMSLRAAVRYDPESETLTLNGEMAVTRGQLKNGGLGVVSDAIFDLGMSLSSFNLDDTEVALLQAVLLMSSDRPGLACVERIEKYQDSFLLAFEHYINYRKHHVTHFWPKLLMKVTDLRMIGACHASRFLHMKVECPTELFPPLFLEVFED
Chain of Retinoic acid receptor RXR-alpha (Homo sapiens) (P19793 whole entry, looked up): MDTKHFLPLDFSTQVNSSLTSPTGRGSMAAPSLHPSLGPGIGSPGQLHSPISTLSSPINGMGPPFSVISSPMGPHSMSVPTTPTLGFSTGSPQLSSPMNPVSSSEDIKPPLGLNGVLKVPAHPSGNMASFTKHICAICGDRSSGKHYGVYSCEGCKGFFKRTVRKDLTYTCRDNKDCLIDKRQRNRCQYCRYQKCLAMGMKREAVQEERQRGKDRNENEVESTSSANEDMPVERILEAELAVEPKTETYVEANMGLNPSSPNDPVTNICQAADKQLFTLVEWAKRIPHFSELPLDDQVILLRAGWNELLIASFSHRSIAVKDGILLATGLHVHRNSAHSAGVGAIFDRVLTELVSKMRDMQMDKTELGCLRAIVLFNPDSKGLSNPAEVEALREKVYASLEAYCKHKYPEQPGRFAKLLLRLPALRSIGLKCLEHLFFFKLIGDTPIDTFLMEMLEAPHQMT
Chain of THRA (gene 7067) (P10827 whole entry, looked up, the tested form may be a part): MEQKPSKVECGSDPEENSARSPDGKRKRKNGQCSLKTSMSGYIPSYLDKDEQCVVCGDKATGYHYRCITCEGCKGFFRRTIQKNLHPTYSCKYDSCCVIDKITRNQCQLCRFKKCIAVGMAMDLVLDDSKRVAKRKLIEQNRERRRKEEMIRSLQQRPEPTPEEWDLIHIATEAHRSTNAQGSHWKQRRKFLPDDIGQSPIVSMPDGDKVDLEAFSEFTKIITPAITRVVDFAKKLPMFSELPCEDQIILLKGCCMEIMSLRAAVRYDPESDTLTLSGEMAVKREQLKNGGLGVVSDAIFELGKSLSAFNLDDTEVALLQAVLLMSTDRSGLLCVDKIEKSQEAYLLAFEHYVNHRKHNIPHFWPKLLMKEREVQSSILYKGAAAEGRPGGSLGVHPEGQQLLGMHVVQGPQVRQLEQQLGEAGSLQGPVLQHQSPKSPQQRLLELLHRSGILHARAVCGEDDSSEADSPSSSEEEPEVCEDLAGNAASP

The term AC50 denotes the concentration giving half of the maximal activity seen. `COC(=O)C(c1ccccc1Cl)N1CCc2sccc2C1` (stereo not drawn): the compound was called inactive in test [1], in test [2], in [3], in [4], in test [6] and in test [7]. For the same compound, the compound was classed as inactive in [8]. Further, the half-maximal activity concentration (AC50) in test [5] is 28.9 µM (active).
Consider `C[C@H]1C[C@H]2[C@@H]3CCC4=CC(=O)C=C[C@]4(C)[C@@]3(Cl)[C@@H](O)C[C@]2(C)[C@@]1(O)C(=O)CO`, for which the call in test [1], in test [2], in test [9], in [4], in test [10] and in test [5] was inactive. Moreover, the outcome in test [6] and in [8] was inactive.
As for `BrC/C=C/CBr`, the outcome in [1], in test [11], in test [9], in test [3] and in test [4] was inactive.
With `CCCCN1C=CN(C)C1`, the compound was called inactive in test [1], in test [11], in [9], in [3] and in test [4].
For `Cc1cc(C(=O)O)ccc1[N+](=O)[O-]`, the compound was classed as inactive in [1], in test [11], in [9] and in test [3].
As to `Cc1ccc2c(c1)c1c3n2CCNC3CCC1` (stereo not drawn), the compound was classed as inactive in [1], in [11], in test [9] and in [3].
Take `CCC(C)SSC(C)CC` (stereo not drawn): the result in test [1], in test [11], in test [9], in [3], in test [4] and in [10] was inactive.
`O=C1c2ccccc2-c2ccccc21`: the call in test [1], in test [11], in [9] and in [3] was inactive.
Consider `CCN(Cc1cccc(S(=O)(=O)O)c1)c1ccccc1`, for which the result in test [1], in [11], in test [9], in test [3] and in test [4] was inactive.
Turning to `ClC/C=C/CCl`, the call in [1], in test [11], in [9], in test [3] and in test [4] was inactive.
For `O=C(Nc1ccc(O)cc1)c1ccccc1O`, the compound was called inactive in test [1], in test [11] and in test [9].
In the case of `Nc1nc(/C(=C/CC(=O)O)C(=O)N[C@@H]2C(=O)N3C(C(=O)O)=CCS[C@H]23)cs1`, the compound was called inactive in [1], in [11], in test [9] and in test [3].
As to `Cc1ccc(=O)n(-c2ccccc2)c1`, the result in [1], in [11], in test [9], in test [3] and in test [10] was inactive.
With `CC[C@@]1(O)C[C@@H]2CN(CCc3c([nH]c4ccccc34)[C@@](C(=O)OC)(c3cc4c(cc3OC)N(C)[C@H]3[C@@](O)(C(=O)OC)[C@H](OC(C)=O)[C@]5(CC)C=CCN6CC[C@]43[C@@H]65)C2)C1`, the compound was called inactive in [1], in test [11], in test [9], in test [3], in [4] and in test [13]. Further, the compound was called inactive in test [15], in test [16] and in test [17]. Further, the figures for the AC50 in test [3], in [12] and in test [14] were 0.0173 µM (active), 17.5 µM (active) and 0.0734 µM (active), respectively.
